According to PubChem BioAssay (Tox21):
Inconclusive results are not listed. The source made the active and inactive calls. Calls come from the whole dose curve.

Experiments:
[1] = target: Acetylcholinesterase (Homo sapiens) (UniProt P22303); experiment: Acetylcholinesterase (AChE) small molecule antagonists: colormetric cell-based qHTS assay (AID 1347395); note: nearly all actives have a fitted effect of over 30% in size
In short: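 Cells (SH-SY5Y, 2,000 per well) are seeded and left overnight at 37 C. Compound is added for 30 min, then DTNB and acetylthiocholine for a further 90 min at 37 C before absorbance-based thiocholine detection.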

[2] = target: Acetylcholinesterase (Homo sapiens) (UniProt P22303); experiment: Acetylcholinesterase (AChE) small molecule antagonists: enzyme-based qHTS assay (AID 1347397); conditions: Potency: AChE enzyme activity inhibition; outcome: AChE enzyme activity inhibition; note: nearly all actives have a fitted effect of over 55% in size
In short: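 Recombinant human AChE, dispensed at 50 mU/mL, was preincubated with Tox21 10K compounds or DMSO vehicle for 30 min at room temperature. DTNB plus acetylthiocholine was then added, and thiocholine was measured colorimetrically after a further 10 min.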

[3] = target: Acetylcholinesterase (Homo sapiens) (UniProt P22303); experiment: Acetylcholinesterase (AChE) small molecule antagonists: fluorescence cell-based qHTS assay (AID 1347398); conditions: Potency: AChE activity; outcome: AChE activity; note: nearly all actives have a fitted effect of over 50% in size
In short: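 Human SH-SY5Y cells were plated overnight at 37 C, exposed to compound for 30 min at 37 C, 5% CO2, then given acetylthiocholine plus Thiolite Green for 40 min at room temperature; thiocholine fluorescence (Ex/Em 490/520 nm) reports endogenous AChE activity.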

[4] = target: Acetylcholinesterase (Homo sapiens) (UniProt P22303); experiment: Acetylcholinesterase (AChE) small molecule antagonists: enzyme-based qHTS assay with human liver microsomes (AID 1347399); conditions: Potency: qHTS inhibition; outcome: qHTS inhibition; note: nearly all actives have a fitted effect of over 60% in size
In short: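 Recombinant human AChE (50 mU/mL in the enzyme mix) and human liver microsomes (0.25 mg/mL final) were preincubated with compound and NADPH (0.25 mg/mL final) for 30 min at 37 C. Acetylthiocholine/DTNB was then added; thiocholine was read colorimetrically after 10 min at room temperature.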

Measured: Potency

Sequence of Acetylcholinesterase (Homo sapiens) (P22303 whole entry, looked up): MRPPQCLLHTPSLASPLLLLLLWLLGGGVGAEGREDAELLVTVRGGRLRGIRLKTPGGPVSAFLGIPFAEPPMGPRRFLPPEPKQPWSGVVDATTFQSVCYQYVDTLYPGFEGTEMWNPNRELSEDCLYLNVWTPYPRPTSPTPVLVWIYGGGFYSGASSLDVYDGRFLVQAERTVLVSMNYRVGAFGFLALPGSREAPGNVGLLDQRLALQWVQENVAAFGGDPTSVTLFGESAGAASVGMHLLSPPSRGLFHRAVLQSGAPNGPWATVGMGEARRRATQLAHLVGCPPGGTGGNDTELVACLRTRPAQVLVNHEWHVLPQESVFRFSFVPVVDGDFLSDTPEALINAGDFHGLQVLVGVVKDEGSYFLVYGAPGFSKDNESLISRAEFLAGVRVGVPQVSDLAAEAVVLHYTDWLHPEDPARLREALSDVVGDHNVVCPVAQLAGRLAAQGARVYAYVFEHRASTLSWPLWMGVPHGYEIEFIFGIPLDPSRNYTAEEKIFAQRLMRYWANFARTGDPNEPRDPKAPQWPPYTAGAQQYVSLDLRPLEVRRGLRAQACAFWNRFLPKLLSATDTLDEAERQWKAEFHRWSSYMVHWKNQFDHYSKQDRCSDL

CCCCOCCOC(=O)c1cccnc1
inactive: all assays above

O=S(=O)(c1ccccc1)c1ccc(Cl)cc1
inactive: all assays above

Nc1ccc(C(=O)O)c(O)c1
inactive: all assays above

Cc1oc2c(NC(=O)c3c(Cl)cccc3Cl)cccc2c1C(C)(C)O
inactive: all assays above

O=Cc1ccc(F)c(Br)c1
inactive: all assays above

CCCCCCCCCCCCCCCC(=O)OC/C=C(C)/C=C/C=C(C)/C=C/C1=C(C)CCCC1(C)C
inactive: all assays above

CC1=C(/C=C/C(C)=C/C=C/C(C)=C\C=O)C(C)(C)CCC1
inactive: all assays above

CCCCCCCC/C=C\CCCCCCCCCCCC(=O)O
inactive: all assays above

COc1ccnc(CS(=O)c2nc3ccc(OC(F)F)cc3[nH]2)c1OC (stereo not given)
inactive: all assays above

CCCCCCCCCCCC(C)=O
inactive: all assays above

CCOc1ccccc1O
inactive: all assays above

CCN(CC)CCOC(=O)C1(c2ccccc2)CCCC1
inactive: all assays above

O=C1OC(CN2CCOCC2)CN1/N=C/c1ccc([N+](=O)[O-])o1 (stereo not given)
inactive: all assays above

CCCCN
inactive: all assays above

CC1OC(=O)C(C)OC1=O (stereo not given)
inactive: all assays above
